Data published in the supplement of paper PMC8728848.
Many of the other results were omitted from the sample, so the strongest signals are more common in it than they were.

Columns and labels:
Experiment in all cases: glycan array binding signal (z-score within array); higher = stronger binding
Conditions in all cases: glycan notation: IUPAC condensed, linker removed
[1] = biological target: Fuc(a1-2)Gal(b1-3)GlcNAc(b1-2)Man(a1-3)[Fuc(a1-2)Gal(b1-3)GlcNAc(b1-2)Man(a1-6)]Man(b1-4)GlcNAc(b1-4)GlcNAc
In short: (§1)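 Negative Z-scores can be read as non-binding. The Z-score is calculated within each array and then averaged across arrays of one protein sequence at different concentrations or buffers and across linkers. Arrays, 3228 in all, were curated from the Consortium for Functional Glycomics database and kept only where the protein sequence was available.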

[2] = biological target: Fuc(a1-2)Gal(b1-3)GlcNAc(b1-3)[Fuc(a1-3)[Gal(b1-4)]GlcNAc(b1-6)]Gal(b1-4)Glc
In short: as §1

[3] = biological target: Fuc(a1-2)Gal(b1-3)[Fuc(a1-4)]GlcNAc
In short: as §1

[4] = biological target: Fuc(a1-2)Gal(b1-4)GlcNAc(b1-2)[Fuc(a1-2)Gal(b1-4)GlcNAc(b1-4)]Man(a1-3)[Fuc(a1-2)Gal(b1-4)GlcNAc(b1-2)Man(a1-6)]Man(b1-4)GlcNAc(b1-4)GlcNAc
In short: as §1

[5] = biological target: Fuc(a1-2)[Gal(a1-3)]Gal(b1-3)GlcNAc
In short: as §1

[6] = biological target: Fuc(a1-2)[GalNAc(b1-3)]Gal
In short: as §1

[7] = biological target: Fuc(a1-3)[Gal(b1-4)]GlcNAc(b1-3)GalNAc
In short: as §1

Gal(a1-3)Gal(b1-4)Glc = biological target: Gal(a1-3)Gal(b1-4)Glc
In short: as §1

Gal(a1-3)Gal(b1-4)GlcNAc = biological target: Gal(a1-3)Gal(b1-4)GlcNAc
In short: as §1

[8] = biological target: Gal(a1-3)[Gal(a1-4)]Gal(b1-4)GlcNAc
In short: as §1

Gal(a1-4)Gal(b1-4)GlcNAc = biological target: Gal(a1-4)Gal(b1-4)GlcNAc
In short: as §1

[9] = biological target: Gal(b1-3)Gal(b1-4)GlcNAc(b1-2)Man(a1-3)[Gal(b1-3)Gal(b1-4)GlcNAc(b1-2)Man(a1-6)]Man(b1-4)GlcNAc(b1-4)GlcNAc
In short: as §1

[10] = biological target: Gal(b1-3)GalNAc(b1-3)Gal(a1-4)Gal(b1-4)Glc
In short: as §1

Gal(b1-3)GlcNAc = biological target: Gal(b1-3)GlcNAc
In short: as §1

[11] = biological target: Gal(b1-3)GlcNAc(b1-3)Gal(b1-4)GlcNAc(b1-6)[Gal(b1-3)GlcNAc(b1-3)]Gal(b1-4)Glc
In short: as §1

[12] = biological target: Gal(b1-3)[Fuc(a1-4)]GlcNAc
In short: as §1

[13] = biological target: Gal(b1-3)[Fuc(a1-4)]GlcNAc(b1-2)Man(a1-3)[Gal(b1-3)[Fuc(a1-4)]GlcNAc(b1-2)Man(a1-6)]Man(b1-4)GlcNAc(b1-4)[Fuc(a1-6)]GlcNAc
In short: as §1

[14] = biological target: Gal(b1-3)[Fuc(a1-4)]GlcNAc(b1-3)Gal(b1-4)GlcNAc
In short: as §1

Gal(b1-4)Gal = biological target: Gal(b1-4)Gal
In short: as §1

[15] = biological target: Gal(b1-4)GlcNAc(b1-3)Gal(b1-3)GlcNAc
In short: as §1

[16] = biological target: Gal(b1-4)GlcNAc(b1-3)Gal(b1-4)[Fuc(a1-3)]GlcNAc(b1-3)Gal(b1-4)[Fuc(a1-3)]GlcNAc
In short: as §1

[17] = biological target: Gal(b1-4)GlcNAc(b1-3)[GlcNAc(b1-6)]Gal(b1-4)GlcNAc
In short: as §1

Gal3S(b1-3)GalNAc = biological target: Gal3S(b1-3)GalNAc
In short: as §1

Gal3S(b1-4)GlcNAc6S = biological target: Gal3S(b1-4)GlcNAc6S
In short: as §1

Gal3S6S(b1-4)GlcNAc6S = biological target: Gal3S6S(b1-4)GlcNAc6S
In short: as §1

Gal6S(b1-3)GlcNAc6S = biological target: Gal6S(b1-3)GlcNAc6S
In short: as §1

Gal6S(b1-4)GlcNAc = biological target: Gal6S(b1-4)GlcNAc
In short: as §1

[18] = biological target: GalNAc(b1-3)Gal(a1-4)Gal(b1-4)GlcNAc
In short: as §1

Glc(a1-4)Glc = biological target: Glc(a1-4)Glc
In short: as §1

Glc(b1-4)Glc = biological target: Glc(b1-4)Glc
In short: as §1

GlcA(b1-3)GlcNAc = biological target: GlcA(b1-3)GlcNAc
In short: as §1

[19] = biological target: GlcNAc(b1-2)Man(a1-3)[GlcNAc(b1-2)Man(a1-6)]Man(b1-4)GlcNAc(b1-4)[Fuc(a1-6)]GlcNAc
In short: as §1

[20] = biological target: GlcNAc(b1-2)[GlcNAc(b1-4)]Man(a1-3)[GlcNAc(b1-4)][GlcNAc(b1-2)Man(a1-6)]Man(b1-4)GlcNAc(b1-4)GlcNAc
In short: as §1

[21] = biological target: GlcNAc(b1-2)[GlcNAc(b1-6)]Man(a1-6)[GlcNAc(b1-2)Man(a1-3)][GlcNAc(b1-4)]Man(b1-4)GlcNAc(b1-4)GlcNAc
In short: as §1

[22] = biological target: GlcNAc(b1-4)GlcNAc(b1-4)GlcNAc
In short: as §1

[23] = biological target: GlcNAc(b1-4)[GlcNAc(b1-6)]GalNAc
In short: as §1

Kdn(a2-3)Gal(b1-3)GalNAc = biological target: Kdn(a2-3)Gal(b1-3)GalNAc
In short: as §1

Kdn(a2-3)Gal(b1-4)GlcNAc = biological target: Kdn(a2-3)Gal(b1-4)GlcNAc
In short: as §1

Kdn(a2-6)Gal(b1-4)GlcNAc = biological target: Kdn(a2-6)Gal(b1-4)GlcNAc
In short: as §1

[24] = biological target: Neu5Ac(a2-3)Gal(b1-3)GalNAc(b1-4)[Neu5Ac(a2-8)Neu5Ac(a2-3)]Gal(b1-4)Glc
In short: as §1

[25] = biological target: Neu5Ac(a2-3)Gal(b1-3)GlcNAc(b1-3)GalNAc
In short: as §1

Neu5Ac(a2-3)GalNAc = biological target: Neu5Ac(a2-3)GalNAc
In short: as §1

Neu5Ac(a2-6)Gal = biological target: Neu5Ac(a2-6)Gal
In short: as §1

[26] = biological target: Neu5Ac(a2-6)Gal(b1-4)GlcNAc(b1-2)Man(a1-3)[Man(a1-6)]Man(b1-4)GlcNAc(b1-4)GlcNAc
In short: as §1

[27] = biological target: Neu5Ac(a2-6)Gal(b1-4)GlcNAc6S
In short: as §1

[28] = biological target: Neu5Ac(a2-6)GalNAc(b1-4)GlcNAc
In short: as §1

Neu5Ac(a2-8)Neu5Ac = biological target: Neu5Ac(a2-8)Neu5Ac
In short: as §1

[29] = biological target: Neu5Gc(a2-6)Gal(b1-4)GlcNAc
In short: as §1

[30] = biological target: Neu5Gc(b2-6)Gal(b1-4)GlcNAc
In short: as §1

B1: SEX4 (Arabidopsis thaliana), Q944A8 (protein)
chain: TQAMGAVLTYRHELGMNYNFIRPDLIVGSCLQTPEDVDKLRKIGVKTIFCLQQDPDLEYFGVDISSIQAYAKKYSDIQHIRCEIRDFDAFDLRMRLPAVVGTLYKAVKRNGGVTYVHCTAGMGRAPAVALTYMFWVQGYKLMEAHKLLMSKRSCFPKLDAIRNATIDILTGLKRKTVTLTLKDKGFSRVEISGLDIGWGQRIPLTLGKGTGFWILKRELPEGQFEYKYIIDGEWTHNEAEPFIGPNKDGHTNNYAKVVDDPTSVDGTTRERLSSEDPELLEEERSKLIQFLETCSEAEV
For B1, the “glycan array binding signal (z-score)” value [1] was -0.14, the “glycan array binding signal (z-score)” value [2] was -0.488 and the “glycan array binding signal (z-score)” value [3] was -0.43. For the same binder, the “glycan array binding signal (z-score)” value [4] was 3.41, the “glycan array binding signal (z-score)” value [5] was -0.101 and the “glycan array binding signal (z-score)” value [6] was -0.555. The “glycan array binding signal (z-score)” value [7] was 2.34, the “glycan array binding signal (z-score)” value (Gal(a1-3)Gal(b1-4)Glc) was -0.237 and the “glycan array binding signal (z-score)” value (Gal(a1-3)Gal(b1-4)GlcNAc) was 0.108. For the same binder, the “glycan array binding signal (z-score)” value [8] was -0.539, the “glycan array binding signal (z-score)” value (Gal(a1-4)Gal(b1-4)GlcNAc) was -0.482 and the “glycan array binding signal (z-score)” value [9] was -0.329. The “glycan array binding signal (z-score)” value [10] was -0.231, the “glycan array binding signal (z-score)” value (Gal(b1-3)GlcNAc) was -0.554 and the “glycan array binding signal (z-score)” value [11] was -0.273. For the same binder, the “glycan array binding signal (z-score)” value [12] was -0.398, the “glycan array binding signal (z-score)” value [13] was -0.406 and the “glycan array binding signal (z-score)” value [14] was 0.013. For the same binder, the “glycan array binding signal (z-score)” value (Gal(b1-4)Gal) was -0.4, the “glycan array binding signal (z-score)” value [15] was -0.483 and the “glycan array binding signal (z-score)” value [16] was -0.35. For the same binder, the “glycan array binding signal (z-score)” value [17] was -0.354, the “glycan array binding signal (z-score)” value (Gal3S(b1-3)GalNAc) was -0.502 and the “glycan array binding signal (z-score)” value (Gal3S(b1-4)GlcNAc6S) was 0.229. For the same binder, the “glycan array binding signal (z-score)” value (Gal3S6S(b1-4)GlcNAc6S) was 2.76, the “glycan array binding signal (z-score)” value (Gal6S(b1-3)GlcNAc6S) was 1.27 and the “glycan array binding signal (z-score)” value (Gal6S(b1-4)GlcNAc) was 0.104. For the same binder, the “glycan array binding signal (z-score)” value [18] was -0.406, the “glycan array binding signal (z-score)” value (Glc(a1-4)Glc) was -0.393 and the “glycan array binding signal (z-score)” value (Glc(b1-4)Glc) was -0.561. For the same binder, the “glycan array binding signal (z-score)” value (GlcA(b1-3)GlcNAc) was 16, the “glycan array binding signal (z-score)” value [19] was 3.1 and the “glycan array binding signal (z-score)” value [20] was 0.008. For the same binder, the “glycan array binding signal (z-score)” value [21] was -0.06, the “glycan array binding signal (z-score)” value [22] was -0.388 and the “glycan array binding signal (z-score)” value [23] was -0.489. The “glycan array binding signal (z-score)” value (Kdn(a2-3)Gal(b1-3)GalNAc) was 0.126, the “glycan array binding signal (z-score)” value (Kdn(a2-3)Gal(b1-4)GlcNAc) was 0.514 and the “glycan array binding signal (z-score)” value (Kdn(a2-6)Gal(b1-4)GlcNAc) was -0.36. For the same binder, the “glycan array binding signal (z-score)” value [24] was 0.161, the “glycan array binding signal (z-score)” value [25] was 2.39 and the “glycan array binding signal (z-score)” value (Neu5Ac(a2-3)GalNAc) was -0.529. For the same binder, the “glycan array binding signal (z-score)” value (Neu5Ac(a2-6)Gal) was -0.496, the “glycan array binding signal (z-score)” value [26] was 2.32 and the “glycan array binding signal (z-score)” value [27] was 2.46. The “glycan array binding signal (z-score)” value [28] was -0.017, the “glycan array binding signal (z-score)” value (Neu5Ac(a2-8)Neu5Ac) was -0.065 and the “glycan array binding signal (z-score)” value [29] was 0.489. The “glycan array binding signal (z-score)” value [30] was -0.09.
